Experimental data published in PubChem BioAssay.
Active and inactive are the calls of the source.

Key:
[1] = anti-His antibody binders, primary screen, artefact control for SMM control protein annotation, biochemical, small-molecule microarray, 635 nm fluorescence (AID 1128); conditions: anti-His Alexa647 antibody binding, higher = more signal;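 also: score merges feature fluorescence with signal-to-noise for each printed compound spot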
[2] = tested on: Human papillomavirus type 1a E7 protein (residues 1-88); test: HPV1a E7 small-molecule binders, primary screen, biochemical, small-molecule microarray, residues 1-88, 635 nm (AID 1129); conditions: small-molecule microarray binding, fluorescence 635 nm; higher = more signal
[3] = biological target: Focal adhesion kinase 1 (Homo sapiens) (UniProt Q05397); test: small-molecule microarray binders of FAK, primary screen, biochemical, 635/667 nm fluorescence, BSA, DTT (AID 1130); conditions: PTK2 binding, 635 nm fluorescence, higher = more signal;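 also: composite of spot emission at 667 nm and signal to noise over triplicate slides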
[4] = tested on: Fibrinogen (Alexa647-labelled); test: fibrinogen binders on compound microarrays, profiling panel, artefact control for SMM control-protein annotation, biochemical, small-molecule microarray, 635/667 nm fluorescence (AID 1131); conditions: fibrinogen-A647 binding fluorescence, higher = more signal;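 also: z-score merges 667 nm fluorescence with per-spot signal-to-noise over triplicate slides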
[5] = biological target: Follistatin (Homo sapiens) (UniProt P19883); test: follistatin binders on small-molecule microarrays, primary screen, biochemical, small-molecule microarray, 635/667 nm fluorescence (AID 1132); conditions: FST binding, 635 nm fluorescence, higher = more signal
[6] = biological target: Fibroblast growth factor 2 (Homo sapiens) (UniProt P09038); test: FGF2 binders on small-molecule microarrays, primary screen, biochemical, small-molecule microarray, 635/667 nm fluorescence (AID 1133); conditions: small-molecule microarray binding, FGF2, fluorescence 635/667; higher = more signal
[7] = mitochondrial membrane potential change in A549 cells, profiling panel, cell-based, JC-1 fluorescence, basal, 24 h, 100 nL (AID 1138); conditions: higher = more signal;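 also: A549 lung adenocarcinoma cells under basal conditions with no added stimulus; test concentration not given here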
Lefty1 = Lefty1 binders on small-molecule microarrays, primary screen, biochemical, small-molecule microarray, 635/667 nm fluorescence (AID 1139); conditions: small-molecule microarray binding, fluorescence 635/667; higher = more signal
[8] = tested on: wheat germ agglutinin (Triticum aestivum), Alexa647-labelled; test: wheat germ agglutinin binders on compound microarrays, profiling panel, artefact control for SMM control-protein annotation, biochemical, small-molecule microarray, 635/667 nm fluorescence (AID 1140); conditions: WGA-A647 binding, 635 nm fluorescence, higher = more signal;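 also: score merges 667 nm feature emission with signal to noise over triplicate slides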
[9] = biological target: Luciferin 4-monooxygenase (Photinus pyralis) (UniProt P08659); test: firefly luciferase enzyme inhibitors, primary screen, biochemical, luminescence, purified enzyme, 2006 set (AID 1141); conditions: SteadyGlo luminescence, 30 min, higher = more signal, called active from +8 up or from −8 down;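 also: cell-free assay with purified firefly luciferase at 100 ng per well in PBS; test concentration not given here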
Luciferin 4-monooxygenase (Photinus pyralis), sequence (P08659 whole entry, looked up): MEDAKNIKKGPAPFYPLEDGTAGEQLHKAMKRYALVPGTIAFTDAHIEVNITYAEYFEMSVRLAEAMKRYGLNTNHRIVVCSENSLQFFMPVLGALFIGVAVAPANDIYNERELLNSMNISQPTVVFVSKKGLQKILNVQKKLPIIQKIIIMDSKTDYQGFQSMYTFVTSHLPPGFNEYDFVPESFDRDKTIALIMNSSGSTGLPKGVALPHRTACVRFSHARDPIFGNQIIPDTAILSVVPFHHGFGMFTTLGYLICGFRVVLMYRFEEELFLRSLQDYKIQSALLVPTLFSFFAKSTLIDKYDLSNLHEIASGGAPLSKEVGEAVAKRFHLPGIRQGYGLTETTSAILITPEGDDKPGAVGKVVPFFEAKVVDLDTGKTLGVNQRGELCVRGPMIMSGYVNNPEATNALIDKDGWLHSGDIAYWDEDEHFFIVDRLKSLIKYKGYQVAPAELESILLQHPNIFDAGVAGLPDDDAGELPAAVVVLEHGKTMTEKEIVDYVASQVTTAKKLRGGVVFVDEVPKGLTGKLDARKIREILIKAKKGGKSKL

Follistatin (Homo sapiens), sequence (P19883 whole entry, looked up): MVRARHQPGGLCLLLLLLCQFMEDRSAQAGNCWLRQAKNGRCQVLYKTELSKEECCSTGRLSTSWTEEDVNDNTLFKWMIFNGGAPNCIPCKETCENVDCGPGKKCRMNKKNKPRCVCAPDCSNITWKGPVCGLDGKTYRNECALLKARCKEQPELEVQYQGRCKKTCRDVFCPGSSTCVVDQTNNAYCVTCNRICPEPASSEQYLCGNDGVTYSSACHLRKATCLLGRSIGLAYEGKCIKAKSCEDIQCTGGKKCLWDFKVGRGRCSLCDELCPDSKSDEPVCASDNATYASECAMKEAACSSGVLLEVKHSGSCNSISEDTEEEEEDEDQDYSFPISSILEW
Focal adhesion kinase 1 (Homo sapiens), sequence (Q05397 whole entry, looked up): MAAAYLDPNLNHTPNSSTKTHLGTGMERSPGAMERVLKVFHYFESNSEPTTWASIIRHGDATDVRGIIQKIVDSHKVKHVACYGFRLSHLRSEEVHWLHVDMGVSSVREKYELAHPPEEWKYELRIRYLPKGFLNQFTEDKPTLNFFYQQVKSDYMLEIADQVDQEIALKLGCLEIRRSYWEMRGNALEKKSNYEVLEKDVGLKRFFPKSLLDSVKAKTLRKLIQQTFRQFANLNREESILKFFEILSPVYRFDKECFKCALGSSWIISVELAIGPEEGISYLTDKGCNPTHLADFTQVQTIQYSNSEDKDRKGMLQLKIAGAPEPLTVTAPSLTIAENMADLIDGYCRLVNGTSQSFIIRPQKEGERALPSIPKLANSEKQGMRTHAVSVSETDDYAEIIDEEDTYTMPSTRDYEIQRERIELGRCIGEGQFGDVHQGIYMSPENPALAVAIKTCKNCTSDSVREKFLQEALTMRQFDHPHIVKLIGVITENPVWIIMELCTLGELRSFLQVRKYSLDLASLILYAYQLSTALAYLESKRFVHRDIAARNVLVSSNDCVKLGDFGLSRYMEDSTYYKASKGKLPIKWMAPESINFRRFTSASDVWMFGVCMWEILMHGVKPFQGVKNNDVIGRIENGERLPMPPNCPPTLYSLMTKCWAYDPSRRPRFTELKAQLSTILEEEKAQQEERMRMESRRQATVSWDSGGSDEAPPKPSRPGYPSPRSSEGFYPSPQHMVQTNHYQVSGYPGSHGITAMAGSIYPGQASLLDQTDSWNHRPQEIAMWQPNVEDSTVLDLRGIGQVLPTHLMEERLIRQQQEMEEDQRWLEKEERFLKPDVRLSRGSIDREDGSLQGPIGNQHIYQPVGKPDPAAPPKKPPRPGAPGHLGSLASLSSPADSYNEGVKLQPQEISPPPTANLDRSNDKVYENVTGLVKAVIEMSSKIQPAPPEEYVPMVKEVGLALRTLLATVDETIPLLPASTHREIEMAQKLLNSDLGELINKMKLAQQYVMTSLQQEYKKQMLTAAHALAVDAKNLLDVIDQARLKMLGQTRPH
Fibroblast growth factor 2 (Homo sapiens), sequence (P09038 whole entry, looked up): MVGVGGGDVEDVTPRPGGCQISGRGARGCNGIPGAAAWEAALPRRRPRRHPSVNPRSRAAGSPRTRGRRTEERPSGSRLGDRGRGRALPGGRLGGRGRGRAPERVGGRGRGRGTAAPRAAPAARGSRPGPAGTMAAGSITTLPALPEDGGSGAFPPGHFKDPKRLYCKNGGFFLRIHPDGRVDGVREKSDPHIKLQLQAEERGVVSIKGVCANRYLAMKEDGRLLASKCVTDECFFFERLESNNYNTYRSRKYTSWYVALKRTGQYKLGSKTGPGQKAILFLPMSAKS

## COc1ccc([Si](C)(C)[C@H]2[C@H](CCO)O[C@@]3(C(=O)N(Cc4ccccc4)c4ccc(N5CCOC5=O)cc43)[C@@H]2C)cc1
[1]
  composite z-score: 0.783
[2]
  composite z-score: 0.981
[3]
  composite z-score: 0.0096
[4]
  composite z-score: 0.773
[5]
  composite z-score: 0.701
[6]
  composite z-score: 1.11
[7]
  z-score: 0.571
Lefty1
  composite z-score: 0.385
[8]
  composite z-score: 0.986
[9]
  z-score: 0.446 (inactive)

## CN(C)C(=O)[C@@]1(CCC(=O)OC(C)(C)C)N=C(c2ccc(OCCCO)cc2)O[C@H]1c1ccccc1CN=[N+]=[N-]
[1]
  composite z-score: 2.38
[2]
  composite z-score: 1.17
[3]
  composite z-score: 0.821
[4]
  composite z-score: 1.01
[5]
  composite z-score: 1.29
[6]
  composite z-score: 0.512
[7]
  z-score: 0.123
Lefty1
  composite z-score: -0.597
[8]
  composite z-score: 1.05
[9]
  z-score: -0.659 (inactive)

## O=C(N1CCOCC1)[C@@]1(CCS(=O)(=O)c2ccccc2)N=C(c2ccc(OCCCO)cc2)O[C@H]1c1ccccc1
[1]
  composite z-score: 3.23
[2]
  composite z-score: 1.25
[3]
  composite z-score: 0.919
[4]
  composite z-score: 1
[5]
  composite z-score: 1.25
[6]
  composite z-score: 0.162
[7]
  z-score: 0.584
Lefty1
  composite z-score: -0.415
[8]
  composite z-score: 1.29
[9]
  z-score: -0.0763 (inactive)

## CC(C)OC(=O)CC(=O)CC(O)c1ccc([N+](=O)[O-])cc1 (stereo not given)
[1]
  composite z-score: 0.42
[2]
  composite z-score: 0.304
[3]
  composite z-score: -0.0134
[4]
  composite z-score: -0.434
[5]
  composite z-score: -0.134
[6]
  composite z-score: -0.404
[7]
  z-score: 0.276
Lefty1
  composite z-score: -0.006
[8]
  composite z-score: 0.518
[9]
  z-score: 0.419 (inactive)

## COc1cc2c(cc1O)C(c1ccc(CN3CCCC3)cc1)N(C)CC2 (stereo not given)
[1]
  composite z-score: -1.52
[2]
  composite z-score: -2.03
[3]
  composite z-score: -0.489
[4]
  composite z-score: 0.109
[5]
  composite z-score: -0.843
[6]
  composite z-score: -0.324
[7]
  z-score: 0.563
Lefty1
  composite z-score: -1.17
[8]
  composite z-score: 0.434
[9]
  z-score: -0.831 (inactive)

## CCCNC(=O)[C@@]1(Sc2ccc(C)cc2)CC(=O)N(C(C)C)[C@@H]1c1ccc(CO)cc1I
[1]
  composite z-score: -0.139
[2]
  composite z-score: -0.435
[3]
  composite z-score: -0.288
[4]
  composite z-score: -0.678
[5]
  composite z-score: -1.21
[6]
  composite z-score: -1.5
[7]
  z-score: 0.794
Lefty1
  composite z-score: -1.96
[8]
  composite z-score: -0.831
[9]
  z-score: -0.121 (inactive)

## O=C1C2C=CC(C(O)C=Cc3ccc([N+](=O)[O-])cc3)N(Nc3ccccc3)C2C(=O)N1c1ccccc1 (stereo not given)
[1]
  composite z-score: 0.185
[2]
  composite z-score: 1.2
[3]
  composite z-score: 0.0142
[4]
  composite z-score: 1.02
[5]
  composite z-score: 1.24
[6]
  composite z-score: 0.0395
[7]
  z-score: -0.0492
Lefty1
  composite z-score: 0.416
[8]
  composite z-score: 0.932
[9]
  z-score: -1.65 (inactive)

## COc1ccc([Si](C)(C)[C@@H]2[C@@H](CC(=O)N3Cc4ccccc4C[C@H]3CO)O[C@]3(C(=O)N(Cc4ccc(N5CCC5=O)cc4)c4ccccc43)[C@H]2C)cc1
[1]
  composite z-score: 0.365
[2]
  composite z-score: 1.05
[3]
  composite z-score: 0.315
[4]
  composite z-score: 0.358
[5]
  composite z-score: 0.825
[6]
  composite z-score: 1.57
[7]
  z-score: 0.199
Lefty1
  composite z-score: 1.44
[8]
  composite z-score: 0.283
[9]
  z-score: 0.205 (inactive)

## COCCOC(=O)N1C(=O)[C@@]2(c3cc(C#CCNC(N)=O)ccc31)[C@H](c1ccc(OCCO)cc1)N1[C@H](c3ccccc3)[C@H](c3ccccc3)OC(=O)[C@H]1[C@@H]2C(N)=O
[1]
  composite z-score: 1.11
[2]
  composite z-score: 1.14
[3]
  composite z-score: 0.31
[4]
  composite z-score: 0.663
[5]
  composite z-score: 0.926
[6]
  composite z-score: 0.258
[7]
  z-score: -0.405
Lefty1
  composite z-score: 0.43
[8]
  composite z-score: 0.673
[9]
  z-score: -1.83 (inactive)

## COc1ccc(C(O)C2C=CC3C(=O)N(c4ccccc4)C(=O)C3N2Nc2ccccc2)cc1 (stereo not given)
[1]
  composite z-score: 0.85
[2]
  composite z-score: 1.08
[3]
  composite z-score: 0.72
[4]
  composite z-score: 1.01
[5]
  composite z-score: 0.955
[6]
  composite z-score: 0.0088
[7]
  z-score: 0.204
Lefty1
  composite z-score: 0.817
[8]
  composite z-score: 1.1
[9]
  z-score: -0.182 (inactive)

## O=C1C2C=CC(C(O)c3ccc4c(c3)OCO4)N(Nc3ccccc3)C2C(=O)N1c1ccccc1 (stereo not given)
[1]
  composite z-score: 0.496
[2]
  composite z-score: 1.21
[3]
  composite z-score: 0.617
[4]
  composite z-score: 0.979
[5]
  composite z-score: 1.03
[6]
  composite z-score: -0.337
[7]
  z-score: 0.279
Lefty1
  composite z-score: 0.153
[8]
  composite z-score: 0.942
[9]
  z-score: 0.465 (inactive)

## CC1CC/C=C\[C@H]2OC34C=CCN(CCN5CCOCC5)C(=O)[C@H]3N(C(C)CO)C(=O)[C@@H]4C2C(=O)O1 (stereo not given in full)
[1]
  composite z-score: -0.172
[2]
  composite z-score: -1.04
[3]
  composite z-score: -0.421
[4]
  composite z-score: -1.99
[5]
  composite z-score: 0.446
[6]
  composite z-score: -0.439
[7]
  z-score: 0.224
Lefty1
  composite z-score: 0.582
[8]
  composite z-score: -0.928
[9]
  z-score: -1.39 (inactive)

## O=C1N(CCS(=O)(=O)c2ccccc2)Cc2ccccc2[C@@H]2OC(c3ccc(OCCCO)cc3)=N[C@]12CCS(=O)(=O)c1ccccc1
[1]
  composite z-score: 0.519
[2]
  composite z-score: 1.27
[3]
  composite z-score: 1.2
[4]
  composite z-score: 0.645
[5]
  composite z-score: 1.41
[6]
  composite z-score: 1.7
[7]
  z-score: -1.19
Lefty1
  composite z-score: 0.783
[8]
  composite z-score: 0.817
[9]
  z-score: -2.08 (inactive)

## CCOC(=O)C[C@H]1[C@H](OC(=O)c2ccccc2-c2ccccc2)[C@@H](NC(=O)c2ccccc2)c2cc(OCCCO)ccc2N1C(=O)c1ccccc1
[1]
  composite z-score: -0.356
[2]
  composite z-score: 0.558
[3]
  composite z-score: 0.59
[4]
  composite z-score: 0.847
[5]
  composite z-score: 0.378
[6]
  composite z-score: 0.673
[7]
  z-score: 0.629
Lefty1
  composite z-score: 0.292
[8]
  composite z-score: 0.0533
[9]
  z-score: 0.354 (inactive)

## COc1ccc([Si](C)(C)[C@@H]2[C@@H](CC(=O)N3Cc4ccccc4C[C@H]3CO)O[C@]3(C(=O)N(c4ccccc4)c4ccccc43)[C@H]2C)cc1
[1]
  composite z-score: 2.39
[2]
  composite z-score: 0.957
[3]
  composite z-score: 0.983
[4]
  composite z-score: 0.813
[5]
  composite z-score: 1.36
[6]
  composite z-score: 1.46
[7]
  z-score: 0.277
Lefty1
  composite z-score: 1.04
[8]
  composite z-score: 1.53
[9]
  z-score: 0.348 (inactive)

## O=C(O)[C@@H]1C[C@@H]2C(=O)N3CCC[C@H]3C(=O)N2[C@@H]1c1cccc(OCCO)c1
[1]
  composite z-score: 3.41
[2]
  composite z-score: 1.31
[3]
  composite z-score: 2.47
[4]
  composite z-score: 0.977
[5]
  composite z-score: 1.41
[6]
  composite z-score: 1.4
[7]
  z-score: 0.729
Lefty1
  composite z-score: 1.7
[8]
  composite z-score: 1.69
[9]
  z-score: -0.485 (inactive)

## COC(=O)[C@@]1(Cc2ccccc2)[C@H]2c3cc(C(=O)N(C)C)n(CCn4cc([N+](=O)[O-])nc4C)c3C[C@H]2CN1C(=O)c1ccccc1
[1]
  composite z-score: 0.735
[2]
  composite z-score: 0.858
[3]
  composite z-score: 1.39
[4]
  composite z-score: 0.989
[5]
  composite z-score: 0.387
[6]
  composite z-score: -0.163
[7]
  z-score: -0.22
Lefty1
  composite z-score: 0.216
[8]
  composite z-score: 1.1
[9]
  z-score: -0.0637 (inactive)
